Measurements taken from PubChem BioAssay (NCATS).
Records with an inconclusive call do not appear. Values without a mark were called inactive. The call rests on the fitted dose curve; in most records, active means well fitted cell-killing curve with a large enough effect; inconclusive means small, poorly fitted or top-dose-only effect, or effect the other way; inactive means flat fitted curve, though single readings scatter.

These compounds were tested on CASKI (assay: Primary qHTS to identify gynecologic anti-cancer compounds using libraries of approved drugs and bioactive compounds (AID 1345084; further: nearly all actives have a fitted effect of over 55% in size)). Settings: Gynecologic cancer cell panel viability, ATPlite luminescence, 48 h; series mostly up to 57.5 µM; activity change, negative = cytotoxicity: at the top concentration.
Procedure, shortened: (§1)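 48 h compound exposure at 37 C, 5% CO2; five-point qHTS. ATPlite luminescence readout of cell ATP.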
On the % scale 0 is the no-effect control and ±100 the full control effect.

Point of comparison: `Clc1ccc(CN[C@H]2CCN(c3ncc(Br)cn3)C2)c(Cl)c1`, “activity change, negative = cytotoxicity” value -0.462%. Against it:
- CN1CC[C@@H](NC(=O)Nc2ccc(C#N)cc2)C[C@@H]1c1nc2ccccc2[nH]1 — higher, 12.1%
- O=c1ccn(C2OC(CO)C(O)C2O)c(=O)[nH]1 (stereo unspecified) — higher, 1.68%
- CNC(=O)COC(=O)NCCC1CCN(c2cccc(C)n2)CC1 — higher, 8.26%
- Cc1nn(C)c(COc2ccc(N3CCN(S(=O)(=O)N(C)C)CC3)cc2)c1-c1cccc2c(CCCOc3cccc4ccccc34)c(C(=O)O)n(CCN3CCOCC3)c12 — higher, 13.5%
- CCCCS(=O)(=O)Nc1ncnc(OCCOc2ncc(Br)cn2)c1-c1ccc(Br)cc1 — higher, 8.17%
- C[C@H]1C[C@H]2[C@@H]3CCC4=CC(=O)C=C[C@]4(C)[C@@]3(F)[C@@H](O)C[C@]2(C)[C@@]1(O)C(=O)COP(=O)(O)O — lower, -2.58%
- C(#Cc1cccc(CN2CCOCC2)c1)CCN1CCCCC1 — higher, 10.8%
- CC(=O)N1CCN(NC(=O)c2ccc(F)cc2)CC1 — higher, 22.3%

Point of comparison: `COc1cc(C)c(C(=O)O[C@H]2[C@@H](O)[C@H](n3ccc(=O)[nH]c3=O)O[C@@H]2CO)c(OC)c1`, “activity change, negative = cytotoxicity” value -1.33% [at 25.3 µM]. Against it:
- O=C(O)c1cc(O[C@@H]2O[C@H](CO[C@@H]3OC[C@@H](O)[C@H](O)[C@H]3O)[C@@H](O)[C@H](O)[C@H]2O)c2ccccc2c1O — higher, 13.2% [at 25.3 µM]
- COc1ccc(/C=C/C(=O)O[C@H]2[C@@H]3C=CO[C@@H](O[C@@H]4O[C@H](CO)[C@@H](O)[C@H](O)[C@H]4O)[C@@H]3[C@@]3(CO)O[C@@H]23)cc1O — lower, -6.62% [at 25.3 µM]
- COc1cc(/C=C/C(=O)OC[C@H]2O[C@H](O[C@]3(CO)O[C@H](CO)[C@@H](O)[C@@H]3O)[C@H](O)[C@@H](O)[C@@H]2O)cc(OC)c1O — higher, 10.3% [at 25.3 µM]
- C[C@@]12C[C@]3(O)O[C@H](O1)[C@]1(COC(=O)c4ccccc4)[C@H]3C[C@@]12O[C@@H]1O[C@H](COC(=O)c2ccccc2)[C@@H](O)[C@H](O)[C@H]1O — lower, -5.54% [at 25.3 µM]

Point of comparison: `COc1cc(CCc2ccccc2)c(C(=O)O)c2c1CC(C(C)(C)O)O2` (stereo unspecified), “activity change, negative = cytotoxicity” value 3.45% [at 38.5 µM]. Against it:
- C=C1C(=O)OC2/C=C(\C)CC/C=C(\C(=O)O)CC/C=C(\C)CCC12 (stereo unspecified) — higher, 17.1% [at 38.5 µM]
- C=CC1(C)C=C2C(=O)CC3C(C)(C)CCCC3(C(=O)O)C2(O)CC1 (stereo unspecified) — higher, 13.5% [at 38.5 µM]
- COc1c(C)c2c(c(O)c1C/C=C(\C)CC/C=C(\C)CCC(=O)O)C(=O)OC2 — lower, -1.87% [at 38.5 µM]
- CC(C)(O)c1ccc2c(c1)C(O)CC1C(C)(C(=O)O)CCCC21C (stereo unspecified) — lower, -2.2% [at 38.5 µM]
- CC(C)CC(=O)n1cc(C(N)=O)c(=O)cc1C(O)c1ccccc1 (stereo unspecified) — higher, 5.29% [at 38.5 µM]
- CC(C)C(C#N)O[C@@H]1O[C@H](CO[C@@H]2OC[C@](O)(CO)[C@H]2O)[C@@H](O)[C@H](O)[C@H]1O (stereo partly specified) — lower, -1.56% [at 38.5 µM]
- C=C1CC23CC1(O)CCC2C1=CC2OC(=O)C(C)(C2O)C1C3C(=O)O (stereo unspecified) — lower, -13.7% [at 38.5 µM]

Point of comparison: `C[C@@H]1O[C@@H](O[C@H]2[C@H](O)[C@@H](C(=O)O)O[C@@H](O[C@H]3CC[C@@]4(C)C(CC[C@]5(C)C4CC=C4C6CC(C)(C)CC[C@]6(C(=O)O)CC[C@]45C)C3(C)C)[C@@H]2O[C@@H]2O[C@H](CO)[C@@H](O)[C@H](O)[C@H]2O)[C@H](O)[C@H](O)[C@H]1O` (stereo partly specified), activity change, negative = cytotoxicity -2.17% [at 11.6 µM]. Against it:
- CCCCCCc1cccc(NC(=O)[C@H](N)CCP(=O)(O)O)c1 — higher, 0.791% [at 11.6 µM]

These compounds were tested on Es-2 in the same assay as above. Settings: Gynecologic cancer cell panel viability, ATPlite luminescence, 48 h; series mostly up to 57.5 µM; activity change, negative = cytotoxicity: at the top concentration.
Procedure, shortened: as §1

Point of comparison: `C[C@]12CCC[C@](C)(C(=O)O)C1CCC13C=C(CO)C(CCC12)C3` (stereo partly specified), “activity change, negative = cytotoxicity” value 6.27% [at 38.5 µM]. Against it:
- CC(C)(O)c1ccc2c(c1)C(=O)CC1[C@](C)(CO)CCC[C@]21C (stereo partly specified) — higher, 8.14% [at 38.5 µM]
- CC(=O)C1CCC2(C)C3=C(CCC12C)C1(C)CCC(=O)C(C)(C)C1CC3 (stereo unspecified) — lower, -0.596% [at 38.5 µM]

Point of comparison: `C[C@H]1[C@H](C)CC[C@]2(C(=O)O)CC[C@]3(C)C(=CC[C@@H]4[C@@]5(C)C[C@@H](O)[C@H](O)[C@@](C)(CO)[C@@H]5CC[C@]43C)[C@H]12`, “activity change, negative = cytotoxicity” value -2.33%. Against it:
- O=C(c1ccc(C#Cc2cccc(F)c2)cn1)N1CC2CC2C1 (stereo unspecified) — lower, -8.58%
- C/C=C/C=C/C(CC(=O)O)Nc1ccc(C=O)cc1 (stereo unspecified) — higher, 0.93%

With `C[C@@H]1O[C@@H](O[C@H]2[C@H](OC(=O)[C@]34CCC(C)(C)C[C@H]3C3=CCC5[C@@]6(C)C[C@H](O)[C@H](O[C@@H]7O[C@H](CO)[C@@H](O[C@@H]8O[C@H](CO)[C@@H](O)[C@H](O)[C@H]8O)[C@H](O)[C@H]7O)[C@@](C)(CO)C6[C@H](O)C[C@@]5(C)[C@]3(C)C[C@H]4O)OC[C@H](O)[C@@H]2O)[C@H](O)[C@H](O)[C@H]1O[C@@H]1OC[C@@H](O)[C@H](O[C@@H]2OC[C@](O)(CO)[C@H]2O)[C@H]1O` (stereo partly specified) the activity change, negative = cytotoxicity was 5.24% [at 6.55 µM].
